Only some compounds are listed: those with a hit (about 4.5% of all), similar ones and a draw of the others.
PrPC TRFRET = reduces human prion protein on the cell surface; P04156; cell surface PrPC, TR-FRET read-out; inhibition, % at 13.8 µM; 370,000 tested, 0.43% active; AID 720596; in the data active = inhibition above about 24%; also: 0% = median of the test wells and 100% = reference compound wells
BJeLR lethal = kills HRASV12-expressing BJeLR cells. BJeLR (HRASV12) viability, CellTiter-Glo ATP luminescence, 48 h. inhibition, % (no concentration beside the values). 300,000 tested, 0.17% active; in the data active = inhibition above about 50%
PfHsp40 rescue = compounds rescuing yeast from Plasmodium falciparum HSP40 toxicity; S. cerevisiae expressing PfHsp40, growth rescue, ATP luminescence; growth rescue, % at 12.5 µM; 340,000 tested, 0.68% active; AID 504582; in the data active = growth rescue above about 28%, passing the limit was not always enough;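 also: yeast W303a lacking pdr1 and pdr3 grown in galactose medium; growth measured after three days at 30 °C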
PrP 5UTR inh = inhibition of PrP 5' UTR reporter expression | cell-based PrP 5' UTR mRNA reporter, plate reader | inhibition, % (test concentration not listed) | 340,000 tested, 0.35% active | AID 488862; in the data active = inhibition above about 52%; also: 0 = median of the neutral control wells
GDH-TPI inh = inhibits GDH-TPI coupling enzymes, artifact for Mtb FBA screen | GDH-TPI coupled enzyme counterscreen, NADH absorbance | inhibition, % at 4.8 µM | 360,000 tested, 1.2% active; in the data active = inhibition above about 30%;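 also: 0% = DMSO wells and 100% = wells lacking the enzyme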
FBA Mtb inh = inhibitors of M. tuberculosis fructose-bisphosphate aldolase; purified M. tuberculosis FBA, fluorescence read-out; inhibition, % at 1 µM; AID 588726; 360,000 tested, 2.3% active; in the data active = inhibition above about 27%;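 also: 0% = vehicle and 100% = reference inhibitor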
Target sequence (P9WQA3 whole entry, looked up): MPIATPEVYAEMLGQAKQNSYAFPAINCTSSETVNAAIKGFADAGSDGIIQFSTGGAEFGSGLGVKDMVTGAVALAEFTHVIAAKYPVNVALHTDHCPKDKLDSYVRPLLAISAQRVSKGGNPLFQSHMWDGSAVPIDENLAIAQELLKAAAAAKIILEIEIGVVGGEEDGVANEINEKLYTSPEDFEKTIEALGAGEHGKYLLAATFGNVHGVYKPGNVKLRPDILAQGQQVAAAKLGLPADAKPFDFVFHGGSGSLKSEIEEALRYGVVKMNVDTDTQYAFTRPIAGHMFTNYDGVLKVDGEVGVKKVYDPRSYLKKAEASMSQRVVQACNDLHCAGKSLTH
Numbers without * were called inactive; . = not tested or not shown; + = active, no number.

SMILES | PrPC TRFRET | BJeLR lethal | PfHsp40 rescue | PrP 5UTR inh | GDH-TPI inh | FBA Mtb inh
Oc1ccc(/C=N\Nc2cc(N3CCOCC3)nc(N3CCOCC3)n2)c(O)c1 | 0 | 5 | -2 | -7 | 65* | 0
COC(=O)C1CN(Cc2cn(Cc3ccc(OC)cc3)nn2)CCS(=O)(=O)N1Cc1ccccc1 (centres undefined) | -5 | . | . | . | . | .
Nc1c(C(=O)N/N=C/c2ccc(Cl)cc2)cnn1-c1ccccc1 | -4 | 10 | -1 | -58 | 12 | 1
Cc1cccc(C)c1OCC(=O)NNC(=S)NC(=O)C1CC1 | -6 | 10 | 83* | -12 | 5 | -1
COc1ccc(C2C(C(=O)Nc3ccc(F)cc3)CCC(=O)N2c2ccc(OC)cc2)cc1 (centres undefined) | -8 | . | . | . | . | .
N/C(=N\OC(=O)CCCOc1ccc(Cl)cc1Cl)c1ccncc1 | 9 | -1 | 170* | 5 | 1 | 1
O=C(Nc1ncc2c(n1)-c1ccccc1OC2)c1ccc(F)cc1 | -1 | 1 | 1 | 2 | 14 | +
Oc1ccc(N=Nc2c(O)ccc3ccccc23)cc1 | -1 | 2 | 5 | -17 | 6 | -14
Cc1ccc(/C=C2/C(=N)N3N=C(CC(=O)N4CCCC4)SC3=NC2=O)o1 | -3 | -1 | 0 | -4 | 33* | 5
COC(=O)c1cc(Br)c(=O)n(-c2ccccn2)c1 | 7 | -6 | -1 | 9 | 4 | 2
C=CC[C@H]1c2ccccc2[C@H]2N3N=Cc4ccccc4[C@H]3[C@H](CCc3ccccc3)C(=O)N2N1C(=O)c1ccccc1 | 8 | . | . | . | . | .
COc1ccc(CNC(=O)CCc2cc(OC)c(OC)c(OC)c2)cc1 | -2 | -4 | 0 | -16 | 2 | -1
COc1ccc(-c2nc(C(N)=O)c3[nH]c(=O)n(-c4cccc(C)c4)c3n2)c(OC)c1 | 2 | -4 | -2 | 4 | 16 | 4
COc1ccc(C(c2c(O)ccc3ccccc23)N2CCOCC2)c(OC)c1 (centres undefined) | 61* | -2 | 410* | -54 | -8 | 2
O=C(CSc1nc2[nH]c(=O)cc(O)c2s1)Nc1ccc(Br)cc1 | 7 | . | 0 | -4 | 32* | 6
O=C(Nc1ccccc1Cl)c1cc(C2CCCN(C(=O)C3CCCCC3)C2)on1 (centres undefined) | 0 | . | . | . | -2 | -5
COc1ccc2c(n1)Sc1nc3ccccc3nc1N2 | 11 | 0 | 336* | -76 | 4 | -1
CC(/C=C/c1ccc2c(c1)OCO2)=N/NC(=O)c1ccncc1 | 0 | -12 | 1 | -11 | 48* | -3
O=C(CN1C(=O)S/C(=C\c2ccccc2F)C1=O)NC1C=CS(=O)(=O)C1 (centres undefined) | 3 | -6 | 0 | -11 | 31* | -2
Cc1cccc(-c2cccc3c4c([nH]c23)[C@@H]2C[C@H](N(C)C(=O)Nc3ccccc3C)[C@H]([C@H](C)O)C(=O)N2CC4)c1 | -19 | . | . | . | . | .
COc1ccc(-c2cn3cccnc3n2)cc1F | -12 | 4 | 0 | -49 | 12 | +
CN1CCN(c2ccccc2NC(=O)c2cc3c(s2)-c2ccccc2OC3)CC1 | -1 | -1 | 1 | . | 5 | 4
CN1Cc2c(N3CCOCC3)nc3sc(C(=O)c4ccccc4)c(N)c3c2CC1(C)C | -12 | 3 | -1 | -16 | 7 | -1
COc1ccc2c(c1)C1C=CCC1C(c1cc3c(cc1Br)OCO3)N2 (centres undefined) | 1 | 5 | 68* | -17 | 10 | -3
O=c1c2ccccc2nc(/C=C/c2ccc(O)c(O)c2)n1-c1ccccc1 | -19 | 11 | 0 | -16 | 43* | -6
SMILES | PrPC TRFRET | BJeLR lethal | PfHsp40 rescue | PrP 5UTR inh | GDH-TPI inh | FBA Mtb inh
CCN(CC)c1nc2c(s1)C(=O)CC(C)(C)C2 | 11 | -1 | 2 | -23 | 35* | -2
COc1ccc2c(c1)c1nnc(SC)nc1n2C | -6 | 5 | 59* | -22 | 6 | 0
O=C(COC(=O)c1ccc([N+](=O)[O-])o1)Nc1ccc(N2CCOCC2)cc1 | -20 | . | 95* | -5 | 1 | 0
CN(C)/C=C/C(=O)c1ccc(Cl)c([N+](=O)[O-])c1 | -6 | -4 | -1 | -14 | 31* | -2
O=C(C1CCCN(S(=O)(=O)c2ccc(Br)s2)C1)N1CCN(Cc2ccccc2)CC1 (centres undefined) | -3 | . | . | . | . | .
O=C(NC1CCC1)c1ccc(C#Cc2cccc(F)c2)cn1 | 13 | . | . | . | . | .
COC(=O)c1c(NC(=O)COc2ncnc3ccccc23)sc(C)c1C | 3 | -9 | 0 | -12 | 9 | 4
CN(C)/C=C/C(=O)c1cccc(C(F)(F)F)c1 | 2 | -5 | 2 | -17 | 50* | 3
CN(C)c1ccc(C(=S)Nc2ccccc2)cc1 | 9 | 3 | 0 | 22 | 24 | 1
Nc1nc(F)nc2c1ncn2[C@@H]1O[C@H](CO)[C@@H](O)[C@@H]1O | 2 | 11 | -1 | -33 | -14 | 1
CCOc1ccc(-n2ccc(=O)c(C(=O)Nc3ccc(S(=O)(=O)Nc4nccs4)cc3)n2)cc1 | -25 | 8 | 2 | -7 | 33* | 2
CC1CCCCC1NC(=O)NC(=O)COC(=O)c1nccnc1N (centres undefined) | 7 | . | 1 | -14 | 16 | 118*
Cc1cccc(OCC(=O)NNC(=O)C2CCCCC2C(=O)O)c1 (centres undefined) | 0 | -5 | 0 | -15 | 2 | 1
CNC(=O)CCc1[nH]c2ccccc2c1Sc1ccccc1 | 5 | -8 | 0 | -12 | 4 | 0
O=C(CN1CCN(C2CCCCC2)CC1)Nc1cccc2ccccc12 | -4 | -2 | 0 | 12 | 32* | 2
CC(=O)N1c2ccc(C)cc2Sc2c1ccc1ccccc21 | 11 | . | 30* | -51 | 0 | -1
CCOC(=O)CSC1=C(C#N)C(c2ccc(C)o2)CC(=O)N1 (centres undefined) | 14 | 37 | 0 | 55* | 0 | -2
Cc1ccc2[nH]c3c(c2c1)CCCC3NC(=O)CCl (centres undefined) | . | 60* | 4 | 10 | 2 | -5
O=C(C1CC1)N1CCc2cc(Br)c(S(=O)(=O)NCCCN3CCCCC3)cc21 | -13 | . | . | . | . | .
CCOc1cc(S(=O)(=O)NC2CCCCCC2)ccc1F | 3 | 9 | 48* | -13 | -2 | 1
N#Cc1nc(COc2ccccc2)oc1N1CCCCCC1 | 4 | 2 | 0 | -11 | 1 | -3
O=C(COC(=O)c1ccc([N+](=O)[O-])o1)NCc1ccc2c(c1)OCO2 | -36 | . | 168* | -24 | 7 | -2
COc1ccccc1C(=O)NCC(=O)N=Nc1c(O)n(C(C)C)c2ccccc12 | -9 | -1 | -1 | -6 | 31* | 1
COC(=O)c1ccc(N=NN2CCCCCC2)cc1 | -4 | 0 | 1 | -9 | 32* | 4
N#C/C(=C\c1cn(-c2ccccc2)nc1-c1cccnc1)c1nnc2n1CCCCC2 | -14 | -5 | 0 | 3 | 39* | 3
CC(/C=N/NC(=O)c1sc(N)nc1C)=C\c1ccccc1 | -18 | -2 | -1 | -72 | 37* | -4
